Source: PubChem BioAssay (National Center for Advancing Translational Sciences (NCATS))
PTHR1 agonist = qHTS for PTHR1 Agonists: Primary Screen; Parathyroid hormone/parathyroid hormone-related peptide receptor (Homo sapiens), Q03431; HEK293 GP2 PTHR1 cells, GloSensor cAMP luminescence, 1 h; Potency, µM (series often up to 115 µM), actives largely listed as activators; hit rate 0.075% among 410,000; AID 743266, 2014; note: nearly all actives have a fitted effect of over 55% in size
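HEK-293-derived GP2 cells expressing PTHR1 and a GloSensor cAMP reporter, 3,000/well, plated overnight, given luciferin plus IBMX (each 0.5 mM as added) for 1 h at 37 °C, then compound for 1 h at 37 °C. Luminescence was read after 15 min at room temperature.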
GLP-1R agonist = qHTS of GLP-1 Receptor Agonists | Glucagon-like peptide 1 receptor (Homo sapiens), P43220 | HEK293 GLP-1R CRE-luciferase, luminescence, 4-6 h; cells express a hypersensitive GLP-1R form | Potency, µM (top dose mostly 45.6 µM), usual class: activators | hit rate 0.007% among 380,000 | AID 624172, 2012
HEK293 tox = qHTS of GLP-1 Receptor Inverse Agonists: Cytotox Screen. HEK293 cAMP-luciferase reporter cells, luminescence, 24 h. Potency, µM (highest dose often 38.3 µM), most hits filed as inhibitors. AID 624418, 2012. hit rate 0.13% among 410,000;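 note: loss of luciferase light is scored as toxicity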
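Seeding density was 200 cells/uL; after overnight-length (12 h) culture, 23 nL compounds went on for 24 h at 37 °C. Readout used a luciferase detection reagent, luminescence taken after 12 min at room temperature.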
RGS4 inh = Inhibitors of Regulator of G Protein Signaling (RGS) 4: qHTS | Transcreener GDP fluorescence polarization, RGS4-accelerated GTP hydrolysis | Potency, µM (series often up to 114 µM), most hits filed as inhibitors | hit rate 0.039% among 390,000 | AID 504845, 2011; note: nearly all actives have a fitted effect of over 75% in size
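MLSMR compounds (23 nl, pin-transferred) preincubated 10 min at room temperature with a 500nM (2x) first reagent, then RGS4 at 900nM (2x) plus Transcreener GDP mix added; fluorescence polarization (620/688 nm) read before and after 90 min at 30 °C.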
GCN5L2 inh = qHTS Assay for Inhibitors of GCN5L2 | Histone acetyltransferase KAT2A (Homo sapiens), Q92830 | GCN5L2 HAT assay, ThioGlo1 CoA-SH fluorescence | Potency, µM (doses to about 58.9 µM), most hits filed as inhibitors | hit rate 0.21% among 390,000 | AID 504327, 2011
Target sequence (Q92830 whole entry, looked up): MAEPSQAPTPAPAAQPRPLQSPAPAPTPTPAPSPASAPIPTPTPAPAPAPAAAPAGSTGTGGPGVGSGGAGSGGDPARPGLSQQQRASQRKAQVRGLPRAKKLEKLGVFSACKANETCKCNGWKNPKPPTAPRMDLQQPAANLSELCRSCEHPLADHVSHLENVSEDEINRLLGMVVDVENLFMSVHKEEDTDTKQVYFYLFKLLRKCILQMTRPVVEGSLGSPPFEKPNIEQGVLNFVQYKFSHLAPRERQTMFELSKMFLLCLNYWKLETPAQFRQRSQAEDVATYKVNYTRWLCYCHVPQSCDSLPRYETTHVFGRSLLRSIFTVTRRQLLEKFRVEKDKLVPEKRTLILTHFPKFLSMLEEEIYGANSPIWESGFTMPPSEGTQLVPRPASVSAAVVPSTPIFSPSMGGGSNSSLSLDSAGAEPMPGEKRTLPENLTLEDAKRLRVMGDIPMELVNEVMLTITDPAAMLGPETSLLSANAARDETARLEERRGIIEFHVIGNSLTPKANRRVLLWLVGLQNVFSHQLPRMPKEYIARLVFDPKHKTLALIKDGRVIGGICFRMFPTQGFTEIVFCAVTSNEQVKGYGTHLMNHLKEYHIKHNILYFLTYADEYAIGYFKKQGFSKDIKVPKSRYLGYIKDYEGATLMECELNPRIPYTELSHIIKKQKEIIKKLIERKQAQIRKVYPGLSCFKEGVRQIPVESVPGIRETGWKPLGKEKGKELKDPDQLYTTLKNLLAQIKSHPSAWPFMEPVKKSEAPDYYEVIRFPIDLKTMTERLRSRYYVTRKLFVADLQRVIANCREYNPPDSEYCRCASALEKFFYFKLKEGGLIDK
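Preincubate 20nM GCN5L2 with compound 15 min, RT → add 50uM ThioGlo1 + 75uM H3(1-25) + 70uM acetyl-CoA → read fluorescence 0 and 20 min. Primary qHTS; fluorescent artifacts likely.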
GLP-1R inv ag = qHTS of GLP-1 Receptor Inverse Agonists (Inhibition Mode); Potency, µM (top dose mostly 38.3 µM), most hits filed as inhibitors; HEK293 GLP-1R CRE-luciferase, luminescence, 24 h; GLP-1R form is constitutively active; hit rate 1.6% among 410,000; AID 624417, 2012; Glucagon-like peptide 1 receptor (Homo sapiens), P43220; note: nearly all actives have a fitted effect of over 55% in size
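Constitutively active GLP-1R drives a cAMP-responsive luciferase in stably transfected HEK293 cells; test compounds are added after overnight (12 h) attachment and left 24 hr, and signal loss in luminescence marks inhibition.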
Hits are given with their value; n = inactive; u = inconclusive; x = not tested or not shown; [ ] = another dose, or the depositor's remark. Shown are actives, neighbours in structure and some others; about 1.8% of the full set was active somewhere. Calls come from the whole dose curve; as a rule, active = well fitted curve in the direction sought with a large enough effect; inconclusive = small, poorly fitted or top-dose-only effect, or another doubt; inactive = no such curve, though single readings can be large; an effect the other way counts as inactive or inconclusive.

SMILES | PTHR1 agonist | GLP-1R agonist | HEK293 tox | RGS4 inh | GCN5L2 inh | GLP-1R inv ag
COc1ccc(NC(=O)C(=O)NCC2CCCN2S(=O)(=O)c2cc(C)ccc2C)cc1 (stereo not given) | n | n | u | n | n | 4µM
CC(C)(c1ccccc1)c1ccc(OCCCN2CCNCC2)cc1 | n | n | u | n | n | 1.1µM
C=CC[C@H]1CC(C)=C[C@H](CC=C)N1C(=O)c1cc(COc2ccccc2SC)on1 | n | n | n | n | n | 8.9µM
O=C(c1cc(-c2ccc(Br)cc2)nc2ccccc12)N1CCC1 | n | n | n | n | n | u
COc1ccccc1N=Nc1c(C)[nH]n(-c2ccccc2)c1=O | n | n | n | n | n | n
Cc1ccc(NC(=O)c2c(-c3c(F)cccc3Cl)noc2C)cc1F | n | n | n | n | n | 3.98µM
CN(C)C(=O)/N=N/C(=O)N(C)C | x | x | x | 2.99µM | n | x
CC(C)Cc1cc(C(=O)Nc2ccc3c(c2)OCO3)no1 | n | n | n | n | n | 4µM
COc1ccc(S(=O)(=O)Nc2cccc(S(=O)(=O)N3CCCCCC3)c2)cc1 | n | n | n | n | n | u
CCOc1ccc(CNC(=O)C2CCN(Cc3cc4ccccc4n3Cc3ccccc3C)CC2)cc1 | n | x | n | n | n | 7.1µM
CC(C)(C)OC(=O)N1CCC(c2c(C(=O)N3CCN(c4ccccc4F)CC3)cnn2-c2ccccc2Cl)CC1 | n | x | n | n | n | n
CCn1c(=O)c(C(=O)CN(C)Cc2ccc(F)cc2)c(N)n(Cc2ccccc2)c1=O | n | n | n | n | n | 8.91µM
CCc1nnc2c(NCCc3ccccc3)nc3ccccc3n12 | n | n | n | n | n | n
O=C1/C(=C/c2ccccc2)SC(=S)N1CCCC(=O)N1CCCCC1CCO (stereo not given) | n | n | n | n | n | 5µM
CC1(C)CC(=O)C2=C(C1)NC(Nc1nc3ccccc3o1)=NC2c1cccc(O)c1 (stereo not given) | x | x | x | n | x | x
Cc1cc(N/N=C/c2cccc(Cl)c2)nc(NCc2ccccc2)n1 | n | n | u | n | n | 11.2µM
Cc1nc(-c2ccc(C)c(N3CCN(C(=O)Nc4cccc(Cl)c4C)CC3)c2)no1 | n | n | n | n | n | 4.47µM
CC(C)(C)SCCNS(=O)(=O)c1ccc(F)cc1 | n | n | n | n | n | n
Cc1onc(-c2ccccc2Cl)c1C(=O)Oc1cccc2cccnc12 | n | n | u | n | n | 13µM
CN1C(=O)NC(c2ccc(Cl)cc2)C2=C1CC(C)(C)CC2=O (stereo not given) | n | n | n | n | n | n
COc1ccccc1NC(=O)C1=C(C)Nc2c(C(=O)Nc3cccc(C)c3)cnn2C1c1ccccc1Cl (stereo not given) | n | x | n | n | n | u
Cc1ccccc1S(=O)(=O)Cc1ccc(C(=O)N2CCN(c3cccc(Cl)c3)CC2)o1 | n | x | u | n | n | u
COC(=O)C[C@@H]1CC[C@H](NC(=O)c2cnccn2)[C@@H](CO)O1 | n | x | n | x | x | n
O=C(/C=C/Nc1ccccc1)c1ccc(Cl)cc1Cl | n | n | n | n | n | 11µM
COc1ccc(CN(CCC(c2ccc(F)cc2)C2CCOC(C)(C)C2)C(=O)c2ccco2)cc1 (stereo not given) | n | n | u | n | n | u
SMILES | PTHR1 agonist | GLP-1R agonist | HEK293 tox | RGS4 inh | GCN5L2 inh | GLP-1R inv ag
O=c1[nH]c(=O)n(C(c2ccccc2)(c2ccccc2)c2ccccc2)cc1N(CCO)CCO | n | n | n | n | x | 10µM
O=C(NCc1ccccc1CN1CCCC1)c1ccc(S(=O)(=O)Nc2ccccc2)cc1 | n | n | n | x | x | 13µM
O=S(=O)(O)c1ccc2c(c1)-c1nc-2nc2[nH]c(nc3nc(nc4[nH]c(n1)c1ccc(S(=O)(=O)O)cc41)-c1ccc(S(=O)(=O)O)cc1-3)c1ccc(S(=O)(=O)O)cc21 | x | x | x | x | 0.63µM | x
Clc1cccc(COn2c(-c3ccc(Cl)cc3Cl)nc3ncccc32)c1 | n | n | n | n | n | u
CCn1c(=O)c(C(=O)CN(C)Cc2cccc(OC)c2OC)c(N)n(Cc2ccccc2)c1=O | n | n | n | n[11.4 µM] | n | u
N=C1S/C(=C\c2ccco2)C(=O)N1c1nccs1 | n | n | n | n | n | 1µM
CO/N=C(/CNC(=O)c1ccc(F)cc1)c1ccc(Cl)cc1 | n | n | n | n | n | 8.9µM
CCCCCCCCCCC(C)=O | x | x | x | x | n | x
CC(=O)Nc1ccc(-c2ccnc3c2CC(C)(C(=O)Nc2ccc4c(c2)OCO4)O3)cc1 (stereo not given) | n | n | n | x | x | u
CC1(C(=O)NCc2ccccc2)CN(S(C)(=O)=O)CC(=O)N1CCc1c[nH]c2ccccc12 (stereo not given) | n | x | n | x | x | n
CC12CC3(C)CC(C)(C1)CC(C(=O)NC(=S)N1CCCC1)(C2)C3 | n | n | n[7.66 µM] | n | n | n[7.66 µM]
O=C(CCN1CCN(c2ccccc2)CC1)Nc1cccc(Br)c1 | n | n | n | n | n | 11.2µM
CN(CCOc1ccc(Br)cc1)CC(O)COc1ccc(C#N)cc1 (stereo not given) | n | n | n | n | n | 4.47µM
CC1CCN(c2ccccc2NC(=S)NC(=O)c2ccco2)CC1 | n | n | u | n | x | 10µM
CCOc1ccc(OCc2cccc(C(=O)Nc3ccc(CN4CCCCC4)cc3)c2)cc1 | n | n | u | n | n | 4.5µM
CCOC(=O)c1cc2c(ccn2C)n1CC(=O)N(Cc1ccccc1)c1ccccc1 | n | n | n | n | n | 13µM
CCC(=O)N1CCCC(C(=O)Nc2nc3ccccc3[nH]2)CC1 (stereo not given) | n | n | n | x | x | n
Cc1ccccc1NC(=O)CSc1cn(CC(=O)N2CCCCCC2)c2ccccc12 | n | x | n | n | n | n
CCOC(=O)c1c(-c2ccc(C)cc2)csc1NC(=O)c1cc(=O)c2cc(C)c(C)cc2o1 | n | x | n | n | n | n
Cc1nc2ccc(NS(=O)(=O)c3ccc(Br)cc3)cc2s1 | n | n | n | n | n | u
CN(C)C1(CNC(=O)C2CCC(=O)N(CCc3ccc(Cl)cc3)C2)CCCCC1 (stereo not given) | n | n | n | n | u | u
